# Assay results reported in PubChem BioAssay (NCATS).
# A number with no mark means an inactive call. Records with an inconclusive call do not appear. Active and inactive are the calls of the source. Unless noted, calls come from the whole dose curve; as a rule, active = well fitted curve in either direction with a large enough effect (not every such curve was filed as active); inconclusive = small, poorly fitted or top-dose-only effect, or another doubt; inactive = flat fitted curve, though single readings scatter.
# Experiments:
# [1] = molecular target: Lysosomal acid glucosylceramidase (Homo sapiens) (UniProt P04062); assay: Glucocerebrosidase-p2 (AID 348; in the data active = potency below about 10 µM; note: potency is the fitted concentration of half-maximal effect); conditions: purified GBA, blue fluorogenic substrate, 40 min
# In short: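 Normal human glucocerebrosidase (0.2 nM) with blue fluorogenic substrate (80 uM final) in citrate/phosphate pH 5.9 with 10mM sodium taurocholate, 0.01% tween-20; 40 min RT, NaOH/glycine stop; fluorescence Ex 365/Em 440; AC50 from a titration from 0.6 nM upwards.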
# [2] = AP1 Signaling Pathway (AID 357); conditions: ME-180 AP-1-bla reporter, EGF-induced, beta-lactamase ratio, 5 h; at 7.69 µM (top of the series) unless noted;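 note: ME-180 reporter cells stimulated with EGF at its EC50 level; % is set by controls: 0 for no effect and ±100 for the full control effect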
# In short: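 Cells are seeded overnight, exposed to compound titrations and an EC50 level of EGF for 5 hours at 37 °C, then loaded with CCF4 dye for 2.5 hours. Beta-lactamase activity under the AP-1 element is read as a blue/green ratio.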
# [3] = molecular target: Cytochrome P450 1A2 (Homo sapiens) (UniProt P05177); assay: p450-cyp1a2 (AID 410; calls by dose curve; note: potency is the fitted concentration of half-maximal effect;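 for activity change, negative = inhibition: -100% = full effect of reference inhibitor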); conditions: recombinant CYP1A2, luciferin-ME demethylation, luminescence; series mostly up to 11.4 µM
# In short: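 20nM CYP1A2, 100uM Luciferin-ME (=Km), 100mM KPO4; cpd 10 min RT; +NADPH regen, 60 min RT; stop/detect 20 min; luminescence. Normalized to furafylline 57 uM = full inhibition.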
# [4] = NFAT Signaling Pathway (AID 444); conditions: Jurkat NFAT-bla M1, carbachol, beta-lactamase ratio, 5 h; at 7.69 µM (top of the series) unless noted;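 note: carbachol stimulus at about its EC50 of 1 µM final; % is set by controls: 0 for no effect and ±100 for the full control effect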
# In short: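 Jurkat cells carrying an NFAT-driven β-lactamase reporter and co-transfected muscarinic M1 receptor were treated with compound plus carbachol (1 uM final, an EC50 level) for 5 h at 37 °C. CCF4 loading followed for 1 h at RT; 460/530 nm ratio gave %activity.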
# [5] = molecular target: Glucocorticoid receptor (Homo sapiens) (UniProt P04150); assay: GR-GFP Redistribution (AID 450;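 active = compounds whose dose series gives a full or clear partial fitted curve of increased nuclear translocation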; note: potency is the fitted concentration of half-maximal effect); conditions: U2OS GR-GFP nuclear translocation, laser cytometry, 2 h
# [6] = molecular target: Glucocorticoid receptor (Homo sapiens) (UniProt P04150); assay: GR-EFC Redistribution (AID 451; calls by dose curve; note: potency is the fitted concentration of half-maximal effect); conditions: CHO-K1 GR-EFC translocation, beta-gal luminescence, 2 h
# In short: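 CHO-K1 cells stably expressing nuclear-localized β-gal enzyme acceptor and GR fused C-terminally to the enzyme donor fragment; ligand-driven nuclear translocation restores β-gal by complementation. Compounds titrated up to 46 uM final, 2 h at 37 °C; luminescence read.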
# [7] = molecular target: Mitogen-activated protein kinase 10 (Mus musculus) (UniProt Q61831); assay: JNK3 AlphaScreen Assay (AID 530); conditions: JNK3 lysate, c-Jun phosphorylation; series mostly up to 57.1 µM;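 note: kinase came from lysate of stimulated human HepG2 cells; signal reports phosphorylation of biotinylated GST-cJun 1-79 at Ser73 with 10 µM ATP; % is set by controls: 0 for no effect and ±100 for the full control effect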
# In short: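 Biotinylated GST-cJun(1-79) served as substrate for JNK3 in HepG2 lysates stimulated with IL-1beta and TNF-alpha. ATP was 10 uM final, pH 7.6. Ser73 phosphorylation was quantified by AlphaScreen (680 nm excitation).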
# [8] = molecular target: 3',5'-cyclic-AMP phosphodiesterase 4B (Homo sapiens) (UniProt Q07343); assay: qHTS Assay for Inhibitors of PDE-IV (AID 607; active = well fitted activation curve with a large enough effect in the main read-out, with a control signal flat, not every such curve was filed as active; note: % of control where 0% means no effect); conditions: HEK293 ACTOne CNG channel cells, membrane potential fluorescence; series mostly up to 22.9 µM
# In short: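 The readout is membrane depolarisation from a cAMP-sensing CNG channel, detected with a potential dye at ex 535/em 590. Cells were HEK293-derived (endogenous PDE-IV) at 1000 cells/well, titrated up to 22.9 uM final.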
# [9] = Stat Signaling Pathway (AID 446); conditions: ME-180 (cervical carcinoma) SIE beta-lactamase reporter, IL-6 stimulated, 5 h; at 7.69 µM (top of the series) unless noted;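 note: ME-180 cervical cancer cells given 40 pM IL-6 alongside compound; SIE-controlled beta-lactamase reporter measured as 460/530 nm FRET emission ratio; % is set by controls: 0 for no effect and ±100 for the full control effect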
# In short: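 Emission at 460 and 530 nm (excitation 405 nm) reports SIE-controlled beta-lactamase in ME-180 cells. Cells received compound with 40 pM IL-6 for 5 hrs at 37 C; data scaled between 300 pM IL-6 and 125 nM JAK-inhibitor controls.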
# [10] = molecular target: Cytochrome P450 2C19 (Homo sapiens) (UniProt P33261); assay: qHTS Assay for Inhibitors and Substrates of Cytochrome P450 2C19 (AID 899; active = well fitted curve in the direction sought with a large enough effect; an effect the other way counts as inactive or inconclusive; note: % is set by controls: 0 for no effect and ±100 for the full control effect; nearly all actives have a fitted effect of over 60% in size); conditions: recombinant CYP2C19, luciferin-H EGE luminescence; series mostly up to 11.4 µM
# In short: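 NADPH-dependent conversion of Luciferin-H EGE (10uM, at KM) by 5nM enzyme in 50mM KPO4, 60 min at 37C following 10 min compound preincubation. Stopped with luciferin detection buffer; luminescence read after 20 min.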
# [11] = molecular target: Cytochrome P450 3A4 (Homo sapiens) (UniProt P08684); assay: qHTS Assay for Inhibitors and Substrates of Cytochrome P450 3A4 (AID 884; active = well fitted curve in the direction sought with a large enough effect; an effect the other way counts as inactive or inconclusive; note: potency is the fitted concentration of half-maximal effect; nearly all actives have a fitted effect of over 50% in size); conditions: recombinant CYP3A4, Luciferin-PPXE luminescence; series mostly up to 57.1 µM
# In short: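 Luminescent readout of luciferin produced by CYP3A4 (20 nM) dealkylation of Luciferin-PPXE, 25 uM (its KM). NADPH-driven reaction ran 60 min at RT after 10 min compound preincubation; data scaled to 57 uM ketoconazole as 100% inhibition.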
# [12] = molecular target: Cytochrome P450 3A4 (Homo sapiens) (UniProt P08684); assay: qHTS Assay for Activators of Cytochrome P450 3A4 (AID 885; active = well fitted curve in the direction sought with a large enough effect; an effect the other way counts as inactive or inconclusive; note: nearly all actives have a fitted effect of over 65% in size); conditions: recombinant CYP3A4, Luciferin-PPXE luminescence, 60 min; series mostly up to 57.1 µM
# In short: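 Activators are scored by enhanced luminescence from CYP3A4 conversion of luciferin-PPXE (25uM, equal to KM) to luciferin, after 60 min at RT with an NADPH-regenerating system.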
# Chain of Cytochrome P450 1A2 (Homo sapiens) (P05177 whole entry, looked up): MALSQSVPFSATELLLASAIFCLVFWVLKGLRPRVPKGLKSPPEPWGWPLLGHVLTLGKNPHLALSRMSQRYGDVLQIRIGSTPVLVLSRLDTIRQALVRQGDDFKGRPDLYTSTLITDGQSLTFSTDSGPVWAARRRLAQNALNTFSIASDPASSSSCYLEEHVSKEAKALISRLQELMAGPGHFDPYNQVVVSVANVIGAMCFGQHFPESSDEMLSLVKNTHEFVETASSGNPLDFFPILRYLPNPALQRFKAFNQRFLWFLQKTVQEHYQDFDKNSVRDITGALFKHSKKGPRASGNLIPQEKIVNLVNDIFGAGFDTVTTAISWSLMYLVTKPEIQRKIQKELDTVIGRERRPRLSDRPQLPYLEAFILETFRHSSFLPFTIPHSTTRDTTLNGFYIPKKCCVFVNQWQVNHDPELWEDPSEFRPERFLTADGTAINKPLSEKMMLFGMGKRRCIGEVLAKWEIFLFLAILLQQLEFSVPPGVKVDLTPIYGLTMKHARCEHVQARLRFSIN
# Chain of Cytochrome P450 3A4 (Homo sapiens) (P08684 whole entry, looked up): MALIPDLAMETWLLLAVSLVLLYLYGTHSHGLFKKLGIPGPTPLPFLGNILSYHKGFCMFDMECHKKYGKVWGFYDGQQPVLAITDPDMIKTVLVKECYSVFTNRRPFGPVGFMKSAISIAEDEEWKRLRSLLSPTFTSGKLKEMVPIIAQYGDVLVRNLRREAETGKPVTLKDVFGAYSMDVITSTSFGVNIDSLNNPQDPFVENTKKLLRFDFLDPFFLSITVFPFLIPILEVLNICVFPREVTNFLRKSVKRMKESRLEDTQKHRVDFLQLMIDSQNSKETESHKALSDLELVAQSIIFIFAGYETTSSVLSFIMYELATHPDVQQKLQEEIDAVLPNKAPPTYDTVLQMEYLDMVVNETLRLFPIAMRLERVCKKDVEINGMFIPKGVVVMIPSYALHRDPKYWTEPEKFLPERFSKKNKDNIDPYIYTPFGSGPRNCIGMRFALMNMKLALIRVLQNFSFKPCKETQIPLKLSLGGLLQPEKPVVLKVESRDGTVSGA
# Chain of Lysosomal acid glucosylceramidase (Homo sapiens) (P04062 whole entry, looked up): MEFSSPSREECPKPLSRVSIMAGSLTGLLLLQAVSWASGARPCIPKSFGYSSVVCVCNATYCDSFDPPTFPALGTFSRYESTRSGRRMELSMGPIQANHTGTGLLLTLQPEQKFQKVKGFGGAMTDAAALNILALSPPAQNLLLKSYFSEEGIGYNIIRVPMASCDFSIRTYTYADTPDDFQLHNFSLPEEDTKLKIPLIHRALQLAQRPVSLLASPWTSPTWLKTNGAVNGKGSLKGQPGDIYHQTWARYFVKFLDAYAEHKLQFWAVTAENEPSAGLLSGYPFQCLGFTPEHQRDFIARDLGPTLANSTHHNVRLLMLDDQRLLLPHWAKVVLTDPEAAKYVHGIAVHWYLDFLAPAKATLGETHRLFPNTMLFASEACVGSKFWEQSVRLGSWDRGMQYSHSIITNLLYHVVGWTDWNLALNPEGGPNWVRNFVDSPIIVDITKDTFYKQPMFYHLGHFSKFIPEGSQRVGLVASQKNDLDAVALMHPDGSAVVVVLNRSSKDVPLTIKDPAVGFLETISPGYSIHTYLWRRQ
# Chain of Glucocorticoid receptor (Homo sapiens) (P04150 whole entry, looked up, the tested form may be a part): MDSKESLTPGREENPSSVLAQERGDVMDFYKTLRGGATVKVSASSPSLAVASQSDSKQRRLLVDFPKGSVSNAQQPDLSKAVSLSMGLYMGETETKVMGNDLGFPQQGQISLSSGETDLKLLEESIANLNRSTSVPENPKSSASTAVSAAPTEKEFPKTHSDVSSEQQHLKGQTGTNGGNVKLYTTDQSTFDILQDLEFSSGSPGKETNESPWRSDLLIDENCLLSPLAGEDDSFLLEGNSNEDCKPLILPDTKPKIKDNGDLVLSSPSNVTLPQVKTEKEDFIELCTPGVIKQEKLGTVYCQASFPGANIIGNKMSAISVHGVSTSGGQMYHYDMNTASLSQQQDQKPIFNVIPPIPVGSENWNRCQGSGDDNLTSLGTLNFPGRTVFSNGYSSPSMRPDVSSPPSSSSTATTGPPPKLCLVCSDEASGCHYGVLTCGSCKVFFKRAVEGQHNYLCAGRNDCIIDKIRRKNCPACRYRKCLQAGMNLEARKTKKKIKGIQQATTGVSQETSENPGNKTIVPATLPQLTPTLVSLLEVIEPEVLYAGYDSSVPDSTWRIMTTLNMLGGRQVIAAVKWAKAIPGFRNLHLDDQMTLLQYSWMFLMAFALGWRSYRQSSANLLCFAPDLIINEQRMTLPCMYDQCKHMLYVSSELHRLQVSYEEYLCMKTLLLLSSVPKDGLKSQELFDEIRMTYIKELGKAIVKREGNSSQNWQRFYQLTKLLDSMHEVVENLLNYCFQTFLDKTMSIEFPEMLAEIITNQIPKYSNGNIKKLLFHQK
# Chain of 3',5'-cyclic-AMP phosphodiesterase 4B (Homo sapiens) (Q07343 whole entry, looked up): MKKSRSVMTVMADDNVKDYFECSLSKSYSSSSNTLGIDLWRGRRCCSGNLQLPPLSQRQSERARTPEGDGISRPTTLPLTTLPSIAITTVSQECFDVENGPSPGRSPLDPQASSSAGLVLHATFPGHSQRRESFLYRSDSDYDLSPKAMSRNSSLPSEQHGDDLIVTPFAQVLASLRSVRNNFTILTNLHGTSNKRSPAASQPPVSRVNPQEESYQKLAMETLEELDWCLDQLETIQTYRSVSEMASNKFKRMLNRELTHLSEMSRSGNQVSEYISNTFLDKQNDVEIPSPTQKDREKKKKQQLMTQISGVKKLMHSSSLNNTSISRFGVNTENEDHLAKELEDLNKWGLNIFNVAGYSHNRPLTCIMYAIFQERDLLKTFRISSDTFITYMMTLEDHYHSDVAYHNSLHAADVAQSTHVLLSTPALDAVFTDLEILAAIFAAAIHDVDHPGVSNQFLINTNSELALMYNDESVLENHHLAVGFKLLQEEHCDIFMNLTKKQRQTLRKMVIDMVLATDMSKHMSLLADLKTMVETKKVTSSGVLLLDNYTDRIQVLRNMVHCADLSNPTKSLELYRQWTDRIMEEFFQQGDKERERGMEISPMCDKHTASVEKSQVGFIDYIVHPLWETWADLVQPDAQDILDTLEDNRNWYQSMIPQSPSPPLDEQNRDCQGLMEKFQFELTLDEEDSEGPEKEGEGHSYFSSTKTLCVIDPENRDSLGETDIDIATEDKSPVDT
# Chain of Cytochrome P450 2C19 (Homo sapiens) (P33261 whole entry, looked up): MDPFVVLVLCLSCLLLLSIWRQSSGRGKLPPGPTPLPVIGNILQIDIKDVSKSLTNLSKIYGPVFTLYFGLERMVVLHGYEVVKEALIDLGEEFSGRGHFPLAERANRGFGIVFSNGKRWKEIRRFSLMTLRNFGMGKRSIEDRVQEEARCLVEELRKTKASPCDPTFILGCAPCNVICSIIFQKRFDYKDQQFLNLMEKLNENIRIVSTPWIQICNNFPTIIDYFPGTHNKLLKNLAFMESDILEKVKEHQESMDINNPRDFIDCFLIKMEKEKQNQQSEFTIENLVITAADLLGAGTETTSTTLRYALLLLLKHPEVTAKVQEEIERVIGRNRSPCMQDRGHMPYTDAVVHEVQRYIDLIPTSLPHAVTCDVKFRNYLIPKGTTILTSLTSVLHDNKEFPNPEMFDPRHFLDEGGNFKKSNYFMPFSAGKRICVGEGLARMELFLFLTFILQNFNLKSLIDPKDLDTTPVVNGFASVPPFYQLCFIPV
SMILES,Potency [1],"activity change, negative = inhibition [2]",Potency [3],"activity change, negative = inhibition [4]",Potency [5],Potency [6],"activity change, negative = inhibition [7]",outcome [8],"activity, negative = inhibition [9]","activity change, negative = inhibition [3]",Potency [10],Potency [11],"activity change, positive = activation [12]"
CN(CCC(=O)O)C1=Nc2ccc(Cl)cc2C(c2ccccc2)=[N+]([O-])C1,> 11.4 µM,-5.9%,0.0631 µM (active),13.9%,> 46 µM,> 9.22 µM,1.43% [at 11.4 µM],inactive,,,,,
O=C(O)Cc1ccc([N+](=O)[O-])cc1[N+](=O)[O-],> 11.4 µM,-0.903%,3.98 µM (active),-1.68%,> 46 µM,> 9.22 µM,4.4% [at 11.4 µM],inactive,,,,,
CS(=N)(=O)CC[C@H](N)P(=O)(O)O (stereo partly specified),> 11.4 µM,-0.909%,inactive,-0.082%,> 46 µM,,-2.65% [at 11.4 µM],inactive,2.22%,,,,
COc1ccc(C(=O)O[C@H]2CC[C@@]3(C)[C@H]4CC[C@H]5[C@]3(C[C@]3(O)[C@H]6CN7C[C@H](C)CC[C@H]7[C@](C)(O)[C@]6(O)[C@H](O)C[C@]53O)O[C@]24O)cc1OC,> 11.4 µM,1.14%,,-1.26%,> 46 µM,> 9.22 µM,,inactive,,-20.9% [at 2.29 µM],inactive,,
N#CCCCC[N+]12CN3CN(CN(C3)C1)C2,> 11.4 µM,12.8%,,5.06%,> 46 µM,,0.429% [at 11.4 µM],inactive,-17.9%,15% [at 2.29 µM],,,
O=P(O)(O)c1ccccc1 (tested in a mixture with another compound),> 11.4 µM,2.76%,inactive,5.01%,,,6.51% [at 11.4 µM],inactive,-0.661%,,,,
NS(=O)(=O)C[C-]1C=C[CH]([Sb-]([Cl])([Cl])([Cl])([Cl])[Cl])C=C1.c1ccncc1 (stereo unspecified),> 11.4 µM,2.96%,inactive,2.26%,,,,inactive,19.7%,,,,
CC1(C)CCC(C)(C)c2c1ccc(O)c2Cc1c(O)ccc2c1C(C)(C)CCC2(C)C,> 11.4 µM,-8.54%,5.01 µM (active),,> 46 µM,> 9.22 µM,-1.06% [at 11.4 µM],inactive,0.741%,,,,
Nc1ccc(S(=O)(=O)c2ccc(NCN3C(=O)NC(=O)C(=O)C3=O)cc2)cc1,> 11.4 µM,-11.3%,inactive,14.2%,> 46 µM,,,inactive,,,inactive,2 µM (active),-78% [at 11.4 µM]
c1ccc(CCN2CCOCC2)nc1,> 11.4 µM,-2.6%,,11.7%,> 46 µM,> 9.22 µM,1.44% [at 11.4 µM],inactive,,-3% [at 2.29 µM],,,
CC[C@H]1CN2CCc3cc(OC)c(OC)cc3[C@H]2C[C@@H]1C[C@H]1NCCc2c1[nH]c1ccc(O)cc21,> 11.4 µM,-118% (active),inactive,-128% (active),> 46 µM,> 9.22 µM,-2.73% [at 11.4 µM],inactive,,,,,
CCN(CC)CCn1ncc2c(N)ncnc21,> 11.4 µM,1.87%,inactive,0.535%,> 46 µM,,,inactive,,,,,
C[C@H](CN(C)C)C(C#N)(c1ccccc1)c1ccccc1,> 11.4 µM,0.906%,,,> 46 µM,> 9.22 µM,6.57% [at 11.4 µM],inactive,4.38%,-3.4% [at 2.29 µM],,,-41.5% [at 11.4 µM]
Cc1cc[c]([Sb]2[O][C@H]([C@H](O)[C@H](O)C(=O)O)[C@@H](CO)[O]2)cc1,> 11.4 µM,0.9%,inactive,-5.69%,> 46 µM,,0.865% [at 11.4 µM],inactive,,,,,
Oc1ccc([C@H](O)[C@@H]2CCCCN2)cc1O,> 11.4 µM,-22.3%,inactive,5.42%,> 46 µM,> 9.22 µM,1.46% [at 11.4 µM],inactive,,,,,
